Compounds without any hit were thinned out: in the full panel of roughly 79,000, 15% have a hit. A number with no mark means an inactive call. Activity calls are given as the source filed them. Rule as the data show it: active = growth inhibition above about 70%; inactive = the rest.
Columns and labels:
[1] = NCI Yeast Anticancer Drug Screen. Data for the rad50 strain (AID 155);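 also: 0% = growth of vehicle-only cultures of the same strain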; conditions: S. cerevisiae rad50 strain growth inhibition; at 50.0 µM; active compounds read high
In short: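 Compounds were tested on a yeast strain with an engineered DNA damage repair alteration; the reported value is growth inhibition normalised to vehicle treatment.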

[2] = NCI Yeast Anticancer Drug Screen. Data for the sgs1 mgt1 strain (AID 161);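 also: 0% = growth of cultures given vehicle only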; conditions: S. cerevisiae sgs1 mgt1 strain, at 50.0 µM, active compounds read high
In short: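 Genetically altered yeast, compound exposure, growth inhibition relative to vehicle.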

[3] = NCI Yeast Anticancer Drug Screen. Data for the cln2 rad14 strain (AID 165);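 also: 0% = growth equal to vehicle treated cultures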; conditions: S. cerevisiae cln2 rad14 strain, at 50.0 µM, active compounds read high
In short: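 Growth of compound-exposed yeast (cln2 rad14 genotype) measured and expressed as inhibition relative to vehicle.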

[4] = NCI Yeast Anticancer Drug Screen. Data for the bub3 strain (AID 167); conditions: S. cerevisiae bub3 mutant strain, at 50.0 µM, active compounds read high
In short: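 Growth of a checkpoint-deficient yeast mutant is measured after compound exposure. Values represent inhibition relative to vehicle.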

[5] = NCI Yeast Anticancer Drug Screen. Data for the mlh1 rad18 strain (AID 175); conditions: S. cerevisiae mlh1 rad18 strain growth inhibition; at 50.0 µM; active compounds read high
In short: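 In this whole-cell yeast screen, a strain with altered DNA damage repair is challenged with compound, and its growth is measured against matched vehicle-treated controls.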

[6] = NCI Yeast Anticancer Drug Screen. Data for the mec2-1 strain (AID 157); conditions: S. cerevisiae mec2-1 strain, at 50.0 µM, active compounds read high
In short: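 Test agents were screened against the mec2-1 yeast strain, with defined DNA repair or cell cycle alteration. Growth was scored as inhibition against vehicle-only controls.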

Row | Structure (SMILES) | growth inhibition [1] | growth inhibition [2] | growth inhibition [3] | growth inhibition [4] | growth inhibition [5] | growth inhibition [6]
1 | CCCCc1c2c(nc3c1CCC/C3=C\c1ccccc1)/C(=C/c1ccccc1)CCC2 | -5.05% | -1.3% | 9.7% | -0.55% | 22.3% | 
2 | Oc1c(Cl)cc(Cl)cc1CN(Cc1cc(Cl)cc(Cl)c1O)c1ccccc1 | 15.8% | 40.8% | 52.1% | 27.1% | 12.7% | 
3 | CCOC(=O)C1=C(C)OC(=O)CC1C (stereo not given) | 33.2% | 3.75% | 9.05% | -23.6% | 14% | 
4 | NC1=NC(=O)C2(CCCCC2)S1 | -9.6% | -21.2% | -47.6% | -8% | -24.6% | 
5 | COc1ccc(Cl)c(C(=O)O)c1 | 19.1% | 4.1% | 21.4% | 6.85% | 28.4% | 
6 | CCC(C)(O)CCc1ccccc1 (stereo not given) | -17.5% | -64.2% | 2.55% | -36.3% | -5% | 
7 | CC1(SCC(N)C(=O)O)CC(=O)NC1=O (stereo not given) | -40.5% | -64.5% | -36.8% | -39.2% | -40.1% | 
8 | O=C(NC1CCCCC1)C1C(=O)C(=O)N(C2CCCCC2)C1=O (stereo not given) | -14.5% | -13.9% | -8.65% | -5.8% | -28.2% | 
9 | Cc1ccc(S(=O)(=O)NC(=O)Nc2c(-c3nc4ccccc4s3)[n+]([O-])c3ccccc3[n+]2[O-])cc1 | 27.8% | 15.2% | 30.4% | 10.1% | 18.9% | 
10 | CCc1cccc[n+]1CC(=O)c1ccccc1 | -23.5% | -0.85% | -41.8% | 39.7% | 12% | 
11 | O=C(C[N+](=O)[O-])OCc1ccccc1 | 14.8% | 6.4% | -18.1% | -0.4% | 4.65% | 
12 | CC(C)CC1=[N+]=C(NC#N)N=C(CCC(=O)Nc2ccccc2[N+](=O)[O-])C1 | -10.1% | -5.55% | 20.9% | 0.65% | 1.7% | 
13 | COc1ccc2nc(NCN3C(=O)c4ccccc4C3=O)sc2c1 | 5.05% | -19.1% | 26.9% | 9.9% | -5.5% | 
14 | O=C(Cn1cc[n+](CC(=O)c2ccccc2)c1)c1ccccc1 | -5.45% | -4% | -36.6% | 6.05% | 63.4% | 
15 | Cc1ccccc1NC(=O)c1ccc(C(=O)Nc2ccccc2C)cc1 | 11% | 9.2% | 7.8% | 1.05% | 35.9% | 
16 | CCCS(=O)(=O)CCC(=O)c1cccs1 | -0.05% | -8.4% | -19% | -1.85% | 5.95% | 
17 | CO/N=C1C=C/C(=N\OC)C\1 | 10.7% | 0.5% | 7.55% | -19.1% | 0.8% | 
18 | CN1C(=O)c2cnc3ccccc3c2C1(O)c1ccccc1 (stereo not given) | -1.75% | 2.4% | 5.25% | 0% | 3.9% | 
19 | CCOP(=Nc1ccccc1)(OCC)OCC | 4.1% | -3.9% | -5% | 1.75% | 9.4% | 
20 | Cc1ccc(S(=O)(=O)N(c2c(F)cc(C#N)cc2F)S(=O)(=O)c2ccc(C)cc2)cc1 | 51.7% | 32.8% | 30.1% | 2.6% | 31.6% | 
21 | CCC(C)(O)C#CC#CC(C)(O)CC (stereo not given) | 17.2% | 22.1% | 16.6% | -5.35% | 22.1% | 
22 | Cc1ccccc1NC(=O)NN | -32.1% | -31.4% | 10.8% | -16.6% | -5.35% | 
23 | CCCC(=O)OCC1OC(n2cc(F)c(=O)[nH]c2=O)C(F)C1OC(=O)CCC (stereo not given) | -1.45% | -5.8% | -13.9% | -2.6% | -7.25% | 

Row | Structure (SMILES) | growth inhibition [1] | growth inhibition [2] | growth inhibition [3] | growth inhibition [4] | growth inhibition [5] | growth inhibition [6]
24 | O=C1OI(OI2OC(=O)c3ccccc32)c2ccccc21 (tested in a mixture with another compound) | 11.7% | -19.1% | -9.85% | 17.9% | 9.45% | 
25 | Cc1cc(-c2ccc([NH2+][B-](F)(F)F)c(C)c2)ccc1[NH2+][B-](F)(F)F | -9.15% | -11.6% | -58.6% | 3.45% | -11.2% | 
26 | COC(=O)C1(NC(=O)C2(N3C(=O)c4ccccc4C3=O)CCCC2)CCCC1 | -7.95% | -12.7% | -9.45% | -17.9% | 1.6% | 
27 | CCOC(=O)/C=C(\C)c1ccc(OC)cc1 | 7.2% | -3.3% | -7.5% | -8.7% | 11.8% | 
28 | Cc1cccc(N=Cc2ccc(N(CCC#N)S(=O)(=O)c3ccccc3)cc2C)c1 | -34.5% | -54.9% | -8.35% | -10.9% | -9.2% | 
29 | COC(=O)C(O)CC1=CC[C@@H]2CC=C[C@H]12 (stereo not given in full) | 27.7% | 13.7% | 3.7% | 27.5% | -7.65% | 
30 | Nc1nc2nn(-c3ccc(C(=O)NC(CCC(=O)O)C(=O)O)cc3)nc2c(=O)[nH]1 (stereo not given) | 7.05% | 12.9% | 30.5% | 9.05% | -1.4% | 
31 | CN(C)CCNC(=O)Cn1cnc2cccc([N+](=O)[O-])c2c1=O | 34.5% | 4.85% | 20.6% | 20.9% | -34.6% | 
32 | CCOC(=O)c1ccc([N+](=O)[O-])cc1 | -9.55% | -17.4% | -29.2% | -18.6% | 21.1% | 
33 | CCN(CC)CCNc1c(C)cccc1Cl | -2.9% | -7.1% | -26.2% | 1% | -1.5% | 
34 | BrC1=C(c2ccccc2)C2CCCCC2C1(Br)c1ccccc1 (stereo not given) | 96.2% (active) | 97.8% (active) | 96.9% (active) | 96.8% (active) | 98% (active) | 
35 | Cc1ccnc(NS(=O)(=O)c2ccc(N=Cc3ccccc3O)cc2)n1 | -28.4% | -13.9% | -40.4% | -36.2% | -0.5% | 
36 | Fc1c(F)c(F)c(CSc2nc3ccccc3[nH]2)c(F)c1F |  | -26.7% | -7.35% | 0.35% | -16.7% | -20.1%
37 | Cc1cn(C2CC3OP(=O)(OCc4ccccc4)OCC3O2)c(=O)[nH]c1=O (stereo not given) |  | 16.1% | 7.25% | 8% | 4.15% | 7.1%
38 | COc1c2c(cc3nc4ccccc4nc13)CCC(C(C)(C)O)C2 (stereo not given) |  | -3.45% | 3.9% | -0.7% | 6.3% | -10.2%
39 | O=c1[nH]c(N2CCN(c3ccccc3)CC2)nc2cc3ccccc3cc12 |  | -13.6% | -26.8% | -5.15% | -16.9% | -10.6%
40 | O=C(OCC(O)C(O)C(O)C(SCc1ccccc1)SCc1ccccc1)c1ccc([N+](=O)[O-])cc1 (stereo not given) |  | 31.6% | 20.4% | -1% | 5.85% | 3.1%
41 | S=c1sc2cscc2s1 |  | -8.5% | 28.6% | -3% | -1.8% | 18.6%
42 | CC(C)Cn1cnc2c(Sc3c([N+](=O)[O-])ncn3C)nc(N)nc21 |  | -13.2% | -1.4% | 2.1% | 7.15% | -14.1%
43 | CCOC(=O)c1nc2c([nH]1)c(=O)n(C)c(=O)n2C |  | 2.3% | 30.1% | 9.8% | 1.4% | 10.7%
44 | O=c1cc(CC(O)(C(F)(F)Cl)C(F)(F)Cl)[nH]n1-c1ccccc1 |  | -7.75% | 11.4% | -22.1% | -5.65% | 4.05%
45 | O=[N+]([O-])c1ccc(N/N=C(/c2ccc(Cl)cc2)c2ccccc2Cl)c([N+](=O)[O-])c1 |  | -6.25% | -16.8% | 3.35% | 21.4% | 1.2%
46 | CCNC(=O)C1CCCN1C(=O)C(CCCN=C(N)N)NC(=O)C(CC(C)C)NC(=O)C(Cc1c[nH]c2ccccc12)NC(=O)C(Cc1ccc(O)cc1)NC(=O)C(CO)NC(=O)C(Cc1c[nH]c2ccccc12)NC(=O)C(Cc1cnc[nH]1)NC(=O)C1CCC(=O)N1 (stereo not given) |  | -18.5% | -21.6% | 6.05% | 10.2% | -10.6%

Source: PubChem BioAssay (NCI)
